Laboratory results from PMC4336329 (PLoS ONE, 2015).
Screen size: about 310,000 compounds; about 14,000 (4.5%) showed an effect of 50% or more. The effect is printed as a negative number. For the sample, strong results were picked, then their nearest neighbours and some compounds at random.

These compounds were tested against human ether-à-go-go-related gene (hERG) potassium channel (human, UniProt Q12809) (assay: primary screen, population patch clamp on CHO cells stably expressing hERG; higher = less effect of the substance).
Sequence of human ether-à-go-go-related gene (hERG) potassium channel (Q12809 whole entry, looked up): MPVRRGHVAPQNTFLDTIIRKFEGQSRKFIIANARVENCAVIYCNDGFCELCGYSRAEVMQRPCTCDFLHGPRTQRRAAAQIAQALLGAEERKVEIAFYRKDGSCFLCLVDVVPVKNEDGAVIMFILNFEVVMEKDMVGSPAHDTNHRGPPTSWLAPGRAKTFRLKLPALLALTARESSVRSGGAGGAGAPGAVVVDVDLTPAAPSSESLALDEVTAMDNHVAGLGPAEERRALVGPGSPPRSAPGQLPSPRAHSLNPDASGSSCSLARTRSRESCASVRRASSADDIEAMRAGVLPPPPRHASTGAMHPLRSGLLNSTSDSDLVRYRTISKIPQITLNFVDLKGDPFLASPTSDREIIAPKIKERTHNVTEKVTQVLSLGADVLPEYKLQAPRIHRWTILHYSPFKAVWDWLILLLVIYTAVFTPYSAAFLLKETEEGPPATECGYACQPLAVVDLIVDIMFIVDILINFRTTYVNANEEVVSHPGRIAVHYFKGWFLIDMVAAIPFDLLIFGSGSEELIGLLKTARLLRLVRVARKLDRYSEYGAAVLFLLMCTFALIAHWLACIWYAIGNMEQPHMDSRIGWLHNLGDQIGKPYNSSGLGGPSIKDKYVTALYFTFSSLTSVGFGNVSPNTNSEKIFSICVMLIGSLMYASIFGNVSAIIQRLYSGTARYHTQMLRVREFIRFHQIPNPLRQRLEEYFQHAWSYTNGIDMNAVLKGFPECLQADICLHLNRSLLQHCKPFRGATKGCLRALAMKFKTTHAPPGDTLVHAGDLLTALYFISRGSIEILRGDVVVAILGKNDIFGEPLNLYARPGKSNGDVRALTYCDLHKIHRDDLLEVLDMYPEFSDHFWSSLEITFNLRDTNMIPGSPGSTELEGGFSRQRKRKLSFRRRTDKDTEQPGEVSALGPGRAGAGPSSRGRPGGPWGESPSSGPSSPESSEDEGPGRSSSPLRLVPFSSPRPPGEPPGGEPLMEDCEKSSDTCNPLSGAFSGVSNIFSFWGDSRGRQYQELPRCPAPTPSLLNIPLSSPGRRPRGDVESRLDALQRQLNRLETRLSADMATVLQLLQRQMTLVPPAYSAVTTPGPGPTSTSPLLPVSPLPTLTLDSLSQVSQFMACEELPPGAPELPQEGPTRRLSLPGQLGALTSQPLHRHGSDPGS
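Further: peak tail current of the secondary pulse compared with the same well before compound.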

Row | SMILES | hERG current change (%, negative = inhibition) at 10uM [%]
1 | COc1ccc2c(Cl)c(C(=O)NN)sc2c1 | 7.88
2 | Cc1ccccc1Cn1c(CN2CCc3ccccc3C2)nc2c1c(=O)n(C)c(=O)n2C | -15.9
3 | N=C1SCC(=O)N1c1ccc(Cl)cc1 | 8.91
4 | Cc1cc(C)nc(NC(=O)CCC2CCCC2)c1 | -4.11
5 | O=C(N1CCCCC1)N1CCN(S(=O)(=O)c2cccc([N+](=O)[O-])c2)CC1 | -15.8
6 | O=c1oc2ccccc2c(N2CCCCC2)c1CN1CCCC1 | -54.4
7 | O=C(/C=C/c1ccccc1)N/C(=C\c1ccco1)C(=O)O | 19.6
8 | O=C(Nc1ccccc1N1CCCCC1)c1ccc(Cl)cc1 | 12.6
9 | CC(C)(CO)NCc1cccc(OCc2ccc(Cl)cc2)c1 | -30.8
10 | Cc1cccc(NC(=O)CC2C(=O)NCCN2C(=S)Nc2ccccc2)c1 (centres unmarked) | 1.17
11 | Cc1cc(C)cc(OCC(=O)Nc2ccc(N3CCOCC3)cc2N2CCOCC2)c1 | -6.54
12 | O=C(NNC(=O)c1cccc(O)c1)Nc1ccc([N+](=O)[O-])cc1 | 16.3
13 | COc1ccc2cc(CN(C(=O)Nc3ccccc3)C3CCCC3)c(=O)[nH]c2c1 | -60.5
14 | O=S(=O)(c1ccc(Cl)cc1)c1nc(-c2ccco2)oc1N1CCCCC1 | -7.91
15 | CC12CCC(C(=O)Nc3ccccc3Br)(C/C1=N\O)C2(C)C (centres unmarked) | 4.44
16 | COc1ccccc1NC(=O)Cn1cnc2c(cnn2-c2ccc(C)c(C)c2)c1=O | 12.1
17 | COc1ccccc1NS(=O)(=O)c1ccc(C)c(NC(=O)C2CCCO2)c1 (centres unmarked) | 4.4
18 | CCOC(=O)Cn1c(=N)n(CCOc2ccc(Br)cc2)c2ccccc21.Cl | -69.5
19 | O=C(C1CC(=O)N(c2ccc(Cl)cc2)C1)N1CCCCCC1 (centres unmarked) | -8.92

Row | SMILES | hERG current change (%, negative = inhibition) at 10uM [%]
20 | Cc1ccccc1OCCn1c(CCNC(=O)C(C)C)nc2ccccc21 | -6.24
21 | CCOc1ccc2nc(NCCCNC(=O)c3cc(OC)c(OC)c(OC)c3)c(C#N)cc2c1 | -51.3
22 | COc1ccc(NC(=O)C2CCCN2S(=O)(=O)c2cccc3cccnc23)c(OC)c1 (centres unmarked) | -6.73
23 | COCC(=O)NCCNc1nc2ccc(C)cc2cc1C | -24.9
24 | CC(=O)Oc1ccc(/C=N/NC(=O)CCSc2ccccc2)cc1 | -8.83
25 | Nc1[nH]n2c(=O)c3c(nc2c1N=Nc1ccc(Cl)cc1)CCCC3 | -8.56
26 | O=C1NC2=C(CCc3ccccc32)C(c2ccc(Br)cc2)N1 (centres unmarked) | -56.3
27 | CCOC(=O)N1CCN(CCCc2ccccc2)CC1 | -6.26
28 | CCCSc1nnc2n(C)c(=O)c3c4c(sc3n12)CCC4 | -71.5
29 | Cc1ccc(CN(C)c2nc(-c3cccnc3)nc3ccccc23)o1 | 12.7
30 | Cl.NC(=O)c1c(NC(=O)Cc2ccccc2)sc2c1CCN(Cc1ccccc1)C2 | 7.96
31 | CCCN(C(=O)CSc1nnc(-c2ccoc2C)n1N)C1CCS(=O)(=O)C1 (centres unmarked) | 5.3
32 | CC1=C(C(=O)Nc2ccccn2)C(c2ccc(F)cc2)n2ncnc2N1 (centres unmarked) | -13.1
33 | Cc1cc(C(=O)N/N=C2\CCCC(C)C2)n[nH]1 (centres unmarked) | 11
34 | COc1nc(OC)nc(N2CCC(C(=O)NCc3cccs3)CC2)n1 | -45
35 | COc1ccccc1CNC(=O)c1ccc(OC(F)F)c(OC)c1 | -32.1
36 | O=C(COc1ccc2ccccc2c1)N1CCN(c2ccccc2)CC1 | 11.7
37 | CCOC(=O)/C=c1\s/c(=C\c2ccc(C(=O)OC)cc2)c(=O)n1CC(=O)Nc1ccccc1.Cl | 19.5
38 | O=C(COc1ccc(Cl)cc1)N1CCN(C2CCCC2)CC1.O=C(O)C(=O)O | -83.2

Row | SMILES | hERG current change (%, negative = inhibition) at 10uM [%]
39 | CC(C)n1cnc2c(N(C)c3ccccc3)nc(N(CCN(C)C)Cc3ccccc3)nc21 | -73.1
40 | O=C(O)C1Cn2c(nc3c(c2=O)C2(CCCC2)Cc2ccccc2-3)S1 (centres unmarked) | 17.3
41 | Cc1cccc(N2CCc3c2nc2ccccc2c3N)c1.O=C(O)C(=O)O | -53.7
42 | Cc1c(C(=O)N2CCN(c3ccccc3)CC2)sc2nc3n(c(=O)c12)CCC3 | 6.84
43 | COc1ccc(OCC(O)Cn2c(N3CCCCC3)nc3c2c(=O)[nH]c(=O)n3C)cc1 (centres unmarked) | -5.73
44 | COc1ccccc1CNC(=O)C1CCC(=O)N(CCCc2ccccc2)C1 (centres unmarked) | -9.31
45 | Cc1ccc(NC(=O)N2CCC(NC(=O)c3ccco3)CC2)cc1 | 4.55
46 | N#Cc1ccccc1CSc1nc2ccsc2c(=O)n1Cc1ccccn1 | -10.9
47 | Cc1cc(C)cc(-n2c3nc4ccccc4nc3c3c(=O)n(Cc4ccco4)cnc32)c1 | 6.26
48 | COc1ccc(CNCCc2ccccc2)cc1OCC(N)=O | -12
49 | COc1ccc(N(CC(=O)N2CCN(c3ccc(F)cc3)CC2)S(=O)(=O)c2c(C)n[nH]c2C)cc1 | -69.4
50 | CCCCCn1cc(C(=O)C(=O)N2CCOCC2)c2ccccc21 | -26.3
51 | CCN1CCN(C(=O)c2ccc(Cl)c(S(=O)(=O)N3CCCCC3)c2)CC1 | -69.8
52 | Cc1ccc(N2CC(C(=O)OCC(=O)c3c(N)n(CC(C)C)c(=O)n(C)c3=O)CC2=O)cc1 (centres unmarked) | -3.07
53 | COc1ccc(-c2cc(C(=O)N3CCN(Cc4ccc5c(c4)OCO5)CC3)on2)cc1OC | 2.8
54 | CN(C)CCNC(=S)Nc1cccc(Cl)c1 | -27
55 | Clc1ccc(-c2nc(Cc3ccccc3)no2)cc1 | 11.9
56 | CCC(N=c1cc(-c2ccc(OC)cc2)oc2ccc(C)cc12)C(=O)O (centres unmarked) | -74.4
